The values that follow come from PubChem BioAssay (NCI).

Holding throughout (test): NCI-60 one-dose screen, 48 h (100 = growth as untreated, 0 = no growth, -100 = all killed)
Holding throughout (details): 10 µM unless noted

The test system of assay [1] is NCI-H23 lung.
In assay [2] the test system is NCI-H226 lung.
The test system of assay [3] is NCI-H322M lung.
Assay [4] deals with HOP-62 NSCLC.
Assay [5] relates to NCI-H460 lung.
Assay [6] relates to HOP-92 NSCLC.
The subject of assay [7] is NCI-H522 lung.
The test system of assay [8] is A549/ATCC NSCLC.
In assay [9] the test system is 786-0 renal.
Assay [10] has as its system COLO 205 colon.

About 83,000 compounds went through this panel and 20% of them were active in at least one assay; those are over-represented in the sample as a whole.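 Single-dose data. Exposure time 48 hours. Values below 10 considered active.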 A number with no mark means an inactive call. Active and inactive are the calls of the source.

Take `COC(=O)c1ccc(Cn2cnc3c(N)ncnc32)cc1`: the growth was 103% in assay [1]; 106% in assay [2]; 106% in [3]; 97% in [4]; 115% in assay [5]; 92.1% in [6]. Further, the growth was 69.6% in assay [7], 104% in assay [8] and 114% in assay [9].

As to `O=C(Cc1ccc(/C=C/C(=O)c2ncc[nH]2)cc1)Nc1ccccc1`, the growth in assay [1] was 39.8%; in [2], 87.7%; in [3], 67.4%; in assay [4] it was 49.9%; in assay [5], 11.7%; in assay [6], 83.6%. Further, the growth in [7] was 31.2%; in assay [8], 57.2%; in assay [9] it was 32.8%.

Consider `CC(C)C[C@@H](NC(=O)[C@@H](Cc1ccccc1)NC(=O)c1cnccn1)B1Oc2ccc(C[C@H](NC(=O)[C@H](Cc3ccc4c(c3)OB([C@@H](CC(C)C)NC(=O)[C@@H](Cc3ccccc3)NC(=O)c3cnccn3)O4)NC(=O)[C@@H](N)CC3CCC4OB([C@@H](CC(C)C)NC(=O)[C@@H](CC5CCCCC5)NC(=O)C5CNCCN5)OC4C3)C(=O)NCCCC[C@@H]3NC(=O)[C@@H](Cc4ccccc4)NC(=O)[C@H](CC(=O)O)NC(=O)CNC(=O)[C@H](CCCNC(=N)N)NC3=O)cc2O1` (some centres not stated), for which the growth in assay [1] was -41.3% (active); in [2], -50.2% (active); in assay [3], -8.33% (active); in assay [4], -43.2% (active); in assay [5] it was -54.8% (active); in [6], -74.1% (active). Further, the growth in [7] is -43.4% (active); in assay [8] it was -49.5% (active); in assay [9], -12.6% (active).

In the case of `COc1cc(CNc2oc(-c3ccccc3)c(-c3ccccc3)c2C#N)cc(CN2CCN(C)CC2)c1O`, the growth is 73.1% in [1]; 88% in assay [2]; 89.2% in assay [3]; 79.2% in [4]; 33.4% in assay [5]; 43.9% in assay [6]. The growth is 71.5% in [7], 56.8% in assay [8], 67.2% in [9] and 54.3% in assay [10].

For the compound `Cc1ccc2oc(=O)cc(C3c4ccc([nH]4)C(c4cc(=O)oc5ccc(C)cc45)c4ccc([nH]4)C(c4cc(=O)oc5ccc(C)cc45)c4ccc([nH]4)C(c4cc(=O)oc5ccc(C)cc45)c4ccc3[nH]4)c2c1` (configuration not stated), the growth is -53.2% (active) in assay [1]; -39.2% (active) in assay [2]; -10.2% (active) in [3]; -68.2% (active) in assay [4]; -66.4% (active) in assay [5]; -24.1% (active) in assay [6]. The growth was -63.5% (active) in [7], -24.6% (active) in assay [8] and -58.9% (active) in assay [9].

Consider `O=C1/C(=C/c2ccc(OCCCOc3ccc(Cl)cc3)cc2)N=C2SCCCN12`, for which the growth is 49.7% in assay [1]; 86.4% in [2]; 103% in assay [3]; 99.1% in [4]; 98.1% in [5]; 92.5% in assay [6]. The results for the growth in assay [7], in assay [8] and in assay [9] were 34.6%, 73.4% and 82.1%, respectively.

Turning to `O=C1c2ccccc2C(=O)c2c1ccc1[nH]c(-c3cccs3)nc21`, the growth in assay [1] was 84.5%; in assay [2] it was 91.9%; in [3] it was 60.9%; in assay [4], 102%; in assay [5], 73.7%; in assay [6], 80.8%. In addition, the growth in assay [7] is 78.9%; in assay [8], 66.7%; in assay [9], 99.9%.

Consider `O=c1nc2oc3ccc4ccccc4c3cc-2s1`, for which the growth is 45.5% in assay [1]; 37.5% in assay [2]; 35% in assay [3]; 23% in assay [4]; 11.1% in assay [5]; 14.2% in assay [6]. Besides, the results for the growth in [7], in [8] and in assay [9] were -3.74% (active), 35.1% and 23%, respectively.

On to `O=C(COc1cccc(/C=C2\COc3ccccc3C2=O)c1)Nc1nccs1`, for which the growth in [1] was 13.4%; in assay [2], 95.4%; in assay [3], 99.3%; in assay [4], 83.3%; in assay [5], 87.9%; in assay [6] it was -3.51% (active). In addition, the values for the growth in assay [7], in assay [8] and in [9] were -30.5% (active), 101% and 95.5%, respectively.

In the case of `N#CN1CCC[C@H]1C(=O)N1CCc2c(-c3[nH]nc4ncccc34)cccc21`, the growth in assay [1] is 4.9% (active); in assay [2], -29.1% (active); in [3], 20.6%; in [4], -10.1% (active); in assay [5] it was 3.48% (active); in assay [6] it was -21.6% (active). The growth in assay [7] is -51.7% (active); in assay [8], 3.83% (active); in assay [9], 9.59% (active); in assay [10] it was -77.5% (active).

In the case of `COc1ccc(-c2cc(-c3ccc(Nc4ccnc5cc(Cl)ccc45)cc3)nc(N3CCOCC3)n2)cc1`, the growth in assay [1] is 68%; in assay [2], 69.4%; in [3], 87%; in assay [4] it was 81.6%; in assay [5], 13.3%; in [6], 67.2%. In addition, the growth in assay [7] is 48%; in assay [8], 12.3%; in [9], 69.6%; in assay [10], 44.7%.

Take `COc1ccc2c(c1)C(=O)/C(=C/c1cccnc1)CC2`: the growth in assay [1] is 90.9%; in assay [2], 107%; in assay [3], 106%; in assay [4], 97.5%; in [5], 105%; in assay [6] it was 94.7%. Also, the growth was 73.2% in [7], 101% in assay [8], 94.6% in assay [9] and 105% in assay [10].

Take `COc1cc(-c2nc3cc(Cl)c(Cl)cc3[nH]2)ccc1OCC(=O)N=Nc1c(O)[nH]c2ccccc12`: the growth in assay [1] was -81.1% (active); in assay [2] it was -27.2% (active); in assay [3] it was -40.7% (active); in [4], -60.2% (active); in assay [5] it was -68% (active); in [6], -67.2% (active). Moreover, the growth in assay [7] was -64.3% (active); in assay [8], 4.16% (active); in assay [9] it was -82.6% (active); in [10], -78% (active).

`CNc1ccc(-c2cc(=O)oc3ccc(Cl)cc23)cc1`: the growth in [1] is 18.5%; in assay [2], 48.1%; in [3], 54.4%; in [4], 26.2%; in assay [5], 6.78% (active); in assay [6], 37.3%. Besides, the growth in assay [7] was -25.3% (active); in assay [8] it was 10.1%; in assay [9], 37.3%; in assay [10], -15.1% (active).
